Measurements taken from publication PMC4336329 (PLoS ONE, 2015).
The campaign covered roughly 310,000 compounds. About 14,000 (4.5%) showed an effect of 50% or more. Effects have a minus sign here. The entries come from a sample that favours strong results as a whole.

The compounds below were run against human ether-à-go-go-related gene (hERG) potassium channel (human, UniProt Q12809) (assay: primary screen, population patch clamp on CHO cells stably expressing hERG; higher = less effect of the substance).
Chain of human ether-à-go-go-related gene (hERG) potassium channel (Q12809 whole entry, looked up): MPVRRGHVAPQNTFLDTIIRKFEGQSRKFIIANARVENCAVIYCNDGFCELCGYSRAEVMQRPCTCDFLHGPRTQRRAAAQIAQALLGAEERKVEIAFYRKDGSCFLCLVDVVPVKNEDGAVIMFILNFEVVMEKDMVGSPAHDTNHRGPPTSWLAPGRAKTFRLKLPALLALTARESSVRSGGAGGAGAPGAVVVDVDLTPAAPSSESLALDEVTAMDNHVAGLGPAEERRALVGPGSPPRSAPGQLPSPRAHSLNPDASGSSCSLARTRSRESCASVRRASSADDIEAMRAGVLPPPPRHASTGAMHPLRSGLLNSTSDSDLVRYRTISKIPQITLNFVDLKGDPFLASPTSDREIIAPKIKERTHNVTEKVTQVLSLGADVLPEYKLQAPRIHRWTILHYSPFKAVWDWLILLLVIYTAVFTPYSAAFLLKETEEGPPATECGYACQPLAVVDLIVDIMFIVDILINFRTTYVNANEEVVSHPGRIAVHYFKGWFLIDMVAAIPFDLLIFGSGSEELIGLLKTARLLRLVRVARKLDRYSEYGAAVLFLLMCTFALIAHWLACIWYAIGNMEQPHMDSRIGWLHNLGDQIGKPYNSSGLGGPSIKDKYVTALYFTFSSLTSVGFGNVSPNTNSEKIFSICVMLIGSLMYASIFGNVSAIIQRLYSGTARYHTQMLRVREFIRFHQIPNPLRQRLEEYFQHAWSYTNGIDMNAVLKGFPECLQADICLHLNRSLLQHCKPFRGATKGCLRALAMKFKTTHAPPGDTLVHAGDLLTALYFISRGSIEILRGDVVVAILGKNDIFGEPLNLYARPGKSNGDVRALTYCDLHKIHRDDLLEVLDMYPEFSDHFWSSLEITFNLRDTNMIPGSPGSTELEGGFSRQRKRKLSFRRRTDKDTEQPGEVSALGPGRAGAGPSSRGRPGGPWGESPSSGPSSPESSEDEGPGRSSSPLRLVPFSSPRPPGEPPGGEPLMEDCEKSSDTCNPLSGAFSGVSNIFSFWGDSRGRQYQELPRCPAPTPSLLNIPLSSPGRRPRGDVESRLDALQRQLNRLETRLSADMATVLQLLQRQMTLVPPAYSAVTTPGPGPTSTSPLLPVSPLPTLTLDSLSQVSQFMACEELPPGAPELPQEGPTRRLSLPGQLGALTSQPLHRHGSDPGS
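Note: peak tail current of the secondary pulse compared with the same well before compound.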

SMILES	hERG current change (%, negative = inhibition) at 10uM
CCN(CC)S(=O)(=O)c1ccc(-c2nnc(SCC(C)=O)o2)cc1	-8.48%
C#CCOCCOCCOCCNc1nc(N2CCOCC2)nc(N2CCN(C(=O)[C@H](Cc3cc4ccccc4[nH]3)n3cc([C@@H](N)C(C)CC)nn3)CC2)n1.Cl (some centres unmarked)	9.81%
CCOC(=O)CNC(=S)N(CCCN1CCN(C)CC1)Cc1cccs1	-43.5%
CC12CN3CN(C1)CC(c1ccccc1)(C3)C2=O	12.7%
CC(=O)c1sc2nc(-c3ccc(C)cc3)c3c(c2c1N)CCCC3	2.68%
CC(C)(C)NC(=O)CN1CCC(NC(=O)C23CC4CC(CC(C4)C2)C3)CC1	28.1%
CCCN1CCN(CCCNC(=O)Cn2nc(-c3ccc(Cl)cc3)ccc2=O)CC1	-50.8%
Cc1ccc(CNC(=O)c2cccnc2Cl)cc1	9.97%
Cc1cc(C)c2cc(C(=O)N3CCC(C(=O)c4ccc(F)cc4)CC3)[nH]c2c1	2.63%
CC1Cc2ccccc2N1CC(=O)NC(c1ccccc1)c1ccccc1.O=C(O)C(=O)O (centres unmarked)	19.1%
COc1ccccc1-c1nnc2sc(COc3ccc(F)cc3)nn12	-74%
Clc1ccc(C[n+]2c(-c3ccccc3)cc(-c3ccccc3)cc2-c2ccccc2)cc1.[O-][Cl+3]([O-])([O-])[O-]	-79.5%
COCCn1c(N)c(C(=O)NCC2CCCO2)c2nc3ccccc3nc21 (centres unmarked)	-7.66%
COc1ccc(F)cc1C(=O)C1CCCN(Cc2cn(C)c3ccccc23)C1 (centres unmarked)	-39.5%
Cc1ccc(C)c(S(=O)(=O)N2CCCC2CNC(=O)C(=O)NC2CC2)c1 (centres unmarked)	-0.659%
C=CCn1c(SCC(=O)Nc2cccnc2Cl)nnc1-c1ccc(Cl)cc1	-45.4%
O=C(NCCCO)C(=O)NCC(c1ccc2c(c1)OCO2)N1CCN(c2ccc(F)cc2)CC1 (centres unmarked)	-41.4%
COc1ccc(NC(=S)N/C(=N/CS(=O)(=O)c2ccccc2)c2ccccc2)cc1	-53%
O=C(O)CCCC(=O)N1N=C(c2ccco2)CC1c1ccco1 (centres unmarked)	9.6%
CCCn1c2ccccc2c2nc3ccccc3nc21	13%
CSc1ccc(CN2CCC(C(=O)NCc3ccc(C)cc3)CC2)cc1.O=C(O)C(=O)O	-87.6%
CSc1nsc(SCC(=O)NCc2ccc(C)cc2)n1	10.1%

SMILES	hERG current change (%, negative = inhibition) at 10uM
CC[n+]1c(/C=C/Nc2ccccc2)sc2ccccc21.[I-]	-72.2%
CCN(C(=O)c1nn(-c2ccc(OC)cc2)c(=O)c2c1c1ccccc1n2C)c1ccc(OC)cc1	18.3%
O=C(CSc1nnc(CNc2ccc(F)cc2)o1)N1CCCc2ccccc21	2.24%
CCCCOc1ccc(C(=O)CCN2CCCCC2)cc1.Cl	-61.5%
Cc1cccc(OCC(=O)Nc2cccc(-c3nnc(-c4ccccc4)o3)c2)c1C	-4.37%
O=C(Nc1ccccc1C(=O)Nc1ccccn1)c1ccc([N+](=O)[O-])cc1	-18%
CCCCCCCCCCOC(=O)Cn1c(COc2cccc(OC)c2)[n+](C)c2ccccc21.[Cl-]	-76.7%
Cc1ccc(C(=O)N/C(=C/c2cccs2)C(=O)NCC2CCCO2)cc1 (centres unmarked)	-9.01%
Cc1ccc(-n2nnnc2SCC(=O)NNC(=O)c2ccco2)c(C)c1	-4.35%
CCN1CCN(C(=O)c2cc(-c3cccnc3)nc3ccc(Br)cc23)CC1	-28.5%
CC1=C[C@H]2OC(=O)[C@@H](C)[C@H]2C[C@@H]2[C@H]1C[C@@H](O)[C@@]2(C)O	6.22%
O=C1CCCN1CCCn1cnc2c([nH]c3ccc(F)cc32)c1=O	-42.2%
O=C(NCC1OCCc2ccccc21)c1ccc(NC(=O)c2cccc(Br)c2)cc1 (centres unmarked)	2.42%
O=C(c1ccc(Cl)cc1Cl)N1CCC(c2nc3c(nnn3Cc3ccco3)c(=O)[nH]2)CC1	-69%
O=C(NCc1ccc(Cl)cc1)c1ccc(CS(=O)Cc2cccc(Cl)c2)o1 (centres unmarked)	-53.5%
Cc1cc(C)n2cc(CSc3nnnn3C)nc2n1	2.06%
CCN(CC)C(CNC(=O)CSc1nnnn1-c1cccc(F)c1)c1ccco1 (centres unmarked)	-16.4%
COC(=O)c1ccc(C(=O)OC)c(NC(=O)CS(=O)(=O)Cc2ccccc2)c1	-53.2%
COc1cc(C(=O)Nc2ccc(S(=O)(=O)NC(C)C)cc2)cc(OC)c1OC	-2.49%
Cc1nn(C2CCS(=O)(=O)C2)c(Cl)c1/C=C/C(=O)OCC(=O)Nc1ccc2c(c1)OCO2 (centres unmarked)	7.01%
CC(C)c1ccc(S(=O)(=O)N2CCN(C(=O)C3CCCC3)CC2)cc1	2.78%
COc1cccc(OCCOCC(O)CN2CCN(Cc3ccc(Cl)cc3)CC2)c1.Cl (centres unmarked)	-72.3%
